ClpP mod: qHTS Assay for Activators of ClpP | ATP-dependent Clp protease proteolytic subunit (Bacillus subtilis (strain 168)), P80244 | purified B. subtilis ClpP, FRET peptide cleavage, 20 min | Potency, µM (doses to about 57.5 µM), for inactives: at the highest dose activity change, negative = active | actives 1.9% (n = 340,000) | AID 651965, 2013; active means well fitted falling curve with a large enough effect; inconclusive means small, poorly fitted or top-dose-only effect; inactive means no such curve, though single readings can be large or run the other way; further: potency means the concentration at half of the fitted maximal effect; the source files actives as falling curves though it sought activators and does not explain the sign; nearly all actives have a fitted effect of over 65% in size
Target sequence (P80244 whole entry, looked up): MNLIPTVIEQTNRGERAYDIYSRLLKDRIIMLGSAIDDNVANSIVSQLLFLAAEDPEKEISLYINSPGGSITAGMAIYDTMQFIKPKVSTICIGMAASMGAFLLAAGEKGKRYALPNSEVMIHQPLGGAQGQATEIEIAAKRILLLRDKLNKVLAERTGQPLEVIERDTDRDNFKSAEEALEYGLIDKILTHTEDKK
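ClpP 10 microg/mL final, pH 8 Tris/KCl buffer with BSA, glycerol, Tween-20; compound pinned in; FRET-FV substrate; RT 20 min; Ex320/Em430; ΔFRET vs ADEP 5.8 microM, DMSO, no enzyme.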
IL1B secr inh: qHTS for Inhibitors of Inflammasome Signaling: IL-1-beta AlphaLISA Primary Screen. THP-1 LPS/ATP IL-1B secretion, AlphaLISA, 16 h; hits give low values. actives 4.7% (n = 360,000). activity change, % at 57.5 µM; in the data active means activity change below about -50%; inconclusive means mostly about -30% to -49%; further: on the % scale 0 is the no-effect control and ±100 the full control effect
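THP-1 cells pretreated 1 hr with compounds (up to 57.5 uM final), then stimulated with LPS (250 ng/mL final) plus ATP (1.25 mM final); secreted IL-1B measured by AlphaLISA after 16 hr, decreased signal indicating inhibition.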
D3 ag: qHTS of D3 Dopamine Receptor Agonist: qHTS. max activation, %. AID 652048, 2013. D(3) dopamine receptor (Homo sapiens), P35462. D3R DiscoveRx beta-arrestin cells, luminescence, 90 min. actives 0.58% (n = 410,000); in the data active means max activation above about 30%; further: 0% is about no effect
Target sequence (P35462 whole entry, looked up): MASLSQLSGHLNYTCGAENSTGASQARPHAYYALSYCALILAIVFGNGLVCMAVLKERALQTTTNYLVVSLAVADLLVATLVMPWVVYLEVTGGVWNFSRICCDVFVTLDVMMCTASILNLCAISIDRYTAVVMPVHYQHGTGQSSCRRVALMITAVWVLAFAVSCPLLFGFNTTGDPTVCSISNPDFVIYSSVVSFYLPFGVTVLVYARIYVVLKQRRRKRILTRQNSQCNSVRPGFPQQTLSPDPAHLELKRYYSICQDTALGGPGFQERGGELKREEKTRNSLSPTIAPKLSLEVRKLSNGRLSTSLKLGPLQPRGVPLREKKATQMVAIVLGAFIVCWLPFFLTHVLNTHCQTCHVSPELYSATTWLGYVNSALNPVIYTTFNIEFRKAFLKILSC
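Agonist-mode cell screen: cells plated at 1500/well and incubated overnight at 37 °C, then exposed to library compounds for 90 min at 37 °C. Detection reagent was added for 30–60 min at room temperature, and luminescence was read.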
DT40 TDP1 no CPT: qHTS for Inhibitors of human tyrosyl-DNA phosphodiesterase 1 (TDP1): qHTS in cells in absence of CPT; DT40 Tdp1-/- hTDP1 cells, no CPT, ATP luminescence, 48 h; Potency, µM (series often up to 46.2 µM), for the others: at the highest dose activity change, negative = growth inhibition, most hits filed as inhibitors; actives 15% (n = 420,000); AID 686978, 2013; further: potency means the concentration at half of the fitted maximal effect; on the % scale 0 is the no-effect control and ±100 the full control effect; nearly all actives have a fitted effect of over 55% in size
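Chicken DT40 Tdp1-/- cells stably complemented with human TDP1 were seeded at 400 cells/well with DMSO in place of 20 nM camptothecin. After compound pinning, cells grew at least 48 hr at 37 °C; viability read by CellTiter-Glo luminescence.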
TDP1 cell CPT: qHTS for Inhibitors of human tyrosyl-DNA phosphodiesterase 1 (TDP1): qHTS in cells in presence of CPT | chicken DT40 Tdp1-/-;hTDP1 cells + 20 nM CPT, ATP luminescence, 48 h | Potency, µM (titrated, usually from 46.2 µM), inactives show at the highest dose activity change, negative = growth inhibition, hits mostly inhibitors | actives 12% (n = 420,000) | AID 686979, 2013; further: potency means the concentration at half of the fitted maximal effect; on the % scale 0 is the no-effect control and ±100 the full control effect; nearly all actives have a fitted effect of over 55% in size
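Chicken DT40 Tdp1-/- cells complemented with human TDP1, 400 cells/well, exposed to compounds plus 20 nM camptothecin for at least 48 h at 37 C; viability read as ATP content by CellTiter-Glo luminescence.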
D3 antag: qHTS of D3 Dopamine Receptor Antagonist: qHTS; max response, negative = inhibition, %; actives 2.5% (n = 360,000); AID 652054, 2013; D3R cells, DiscoveRx beta-arrestin luminescence, antagonist mode; hits give low values; in the data active means max response below about -50%; inconclusive means no clear call, values can overlap the other calls; further: on the % scale 0 is the no-effect control and ±100 the full control effect
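Cells plated overnight at 1500 cells/well, then exposed to library compounds with dopamine controls for 90 minutes at 37 degrees C. DiscoveRx reagent added for 30–60 minutes at room temperature; luminescence read, quantitative HTS format.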
The depositor's hits bear a star; ? = inconclusive; · = not tested or not shown. An excerpt weighted towards active compounds, which were near 21% of everything screened. Unless noted, the call rests on the fitted dose curve; in most records, active means well fitted inhibition curve with a large enough effect; inconclusive means small, poorly fitted or top-dose-only effect; inactive means flat fitted curve, though single readings scatter.

SMILES	ClpP mod	IL1B secr inh	D3 ag	DT40 TDP1 no CPT	TDP1 cell CPT	D3 antag
O=C(Nc1ccccc1F)c1csc(COCCO)n1	-0.4%	-1.9	-23.8	3.5%	-21.3%	-134.2*
CCN1C(c2ccccc2)=C(c2ccccc2)S/C1=C\C=C1/SC(=S)N(C)C1=O	1.3%	-16.6	15.2	9.2µM*	13µM*	16.3
CCc1ccccc1NC(=O)Nc1nnc(N(C)Cc2ccccc2)s1	-1.6%	·	4.7	?	?	·
CCCn1c(SCc2ccc(Cl)cc2)nc2c1c(=O)[nH]c(=O)n2C	-1.0%	-10.2	5.4	16.4µM*	?	11.0
O=C(NCCc1nc2ccccc2n1CCCOc1ccc(Cl)cc1)C1CCCCC1	-5.2%	·	-21.3	?	?	·
COc1cc(-c2nc(-c3ccccc3)c(-c3ccc(Br)cc3)[nH]2)cc(OC)c1O	4.6%	·	-7.8	?	?	·
CCCCCOc1ccc(NC(=O)C(=O)NCC2CCCN2CC)cc1 (centres undefined)	·	-7.2	2.7	?	16.4µM*	-2.2
CC(C(=O)NC1C=CS(=O)(=O)C1)N1C(=O)/C(=C\c2ccccc2)SC1=S (centres undefined)	1.1%	-61.8*	2.5	?	?	3.1
CCOc1cc(C#N)c(NC(=O)c2cccc(S(=O)(=O)N3CCOCC3)c2)cc1OCC	-1.2%	·	-2.4	?	-2.6%	·
CCc1ccc(NC(=S)N(Cc2cccnc2)Cc2ccco2)cc1	·	-66.6*	5.6	18.4µM*	?	-1.0
O=C(c1cnccn1)N1CCC[C@@]2(CCN(Cc3nccs3)C2)C1	·	·	·	-4.0%	7.6%	·
COc1ccc(C2=NN3C(C2)c2ccccc2OC3c2cccs2)cc1 (centres undefined)	0.0%	-9.9	-5.6	-19.5%	-17.1%	-7.0
Cc1cc2c(cc1C)NC(CC(=O)Nc1cccc(C)c1C)C(=O)N2 (centres undefined)	3.9%	·	-0.8	16.4µM*	14.6µM*	·
Cc1ccc(-c2nc3c(Cl)cc(Cl)cc3c(=O)n2O)cc1	3.1%	40.3	-0.2	18.4µM*	?	-5.6
CCOc1cc(/C=N\NC(=O)c2ccc(NC(=O)CC)cc2)ccc1OC(=O)c1ccccc1	-1.1%	-11.1	2.6	?	18.4µM*	-5.9
Cc1ccc(S(=O)(=O)NC(=O)Nc2ccc(C)cc2C)cc1	2.2%	-29.6	-12.7	-3.6%	1.8%	-9.1
COc1ccc(-c2noc(CN(C)S(=O)(=O)c3ccccc3)n2)cc1OC	1.5%	-10.0	7.7	?	16.4µM*	?
Cc1ccc(-n2ncc(C(=O)N3CCCCC3)c2C2CCN(C(=O)OC(C)(C)C)CC2)c(C)c1	1.0%	·	1.1	?	?	·
Cc1sc2nc(CSCC(=O)Nc3c(F)cccc3F)[nH]c(=O)c2c1C	-0.6%	16.7	7.2	10.3µM*	11.6µM*	5.0
Cc1cccc(Cn2cc(S(=O)(=O)c3cccc(Cl)c3)c(=O)c3cc(F)c(N4CCOCC4)cc32)c1	-5.0%	·	0.1	-18.4%	-0.6%	·
CCOC(=O)c1c(C)[nH]c(CCC(=O)NC(C)c2ccccc2)c1C (centres undefined)	0.9%	·	-19.7	18.4µM*	?	·
CC(N=C1NC(C)(C)Cc2ccccc21)C(=O)O (centres undefined)	1.7%	49.0	-3.5	-16.8%	1.0%	24.8
Cc1ccc(P(=O)(c2ccc(C)cc2)[C@@H](NC(c2ccccc2)c2ccccc2)c2ccccc2)cc1	-0.6%	0.0	-17.0	13µM*	18.4µM*	-108.7*
COc1ccc(-c2c(=O)n(OC)c3ccccc3[n+]2[O-])cc1OC	-1.6%	-16.4	-4.6	14.6µM*	11.6µM*	-25.7
CC(CNC(=O)c1ccc(Cn2c(SCc3ccccc3)nc3cccnc32)cc1)c1ccccc1 (centres undefined)	4.7%	·	-6.2	20.6µM*	?	·
SMILES	ClpP mod	IL1B secr inh	D3 ag	DT40 TDP1 no CPT	TDP1 cell CPT	D3 antag
CC(=NO)c1ccc2c(c1)Cc1cc([N+](=O)[O-])ccc1-2	-2.2%	-9.3	-1.3	13µM*	?	-10.2
CCCCCCn1c(SCCC)nc2c1c(=O)[nH]c(=O)n2C	3.7%	17.3	0.0	10.3µM*	-22.8%	8.1
c1ccc(-c2csc3ncnc(Sc4nnnn4-c4ccccc4)c23)cc1	3.7%	·	·	10µM*	?	·
Cc1ccc(-n2c(SCC(=O)N3CC(=O)Nc4ccccc43)nc3ccccc3c2=O)cc1C	-2.1%	0.0	1.8	-24.7%	?	-5.2
CC(C)[C@H](NS(=O)(=O)c1cccc(C(F)(F)F)c1)C(=O)OCC(N)=O	·	12.1	3.8	-15.1%	2.8%	4.1
COc1cccc(Cn2c(=O)c(-c3ccc(F)c(F)c3)nc3cncnc32)c1	·	·	·	?	-24.0%	·
C=CCc1c(C)nc2cc(-c3ccc(C)cc3)[nH]n2c1=O	4.3%	10.1	1.8	?	?	-1.5
Cc1ccc(S(=O)(=O)CCC(=O)OCC(=O)NCCc2ccccc2)cc1	·	5.4	-5.3	-2.4%	11.2%	-20.2
CCn1nnnc1SCC(=O)Nc1ccc(F)cc1	·	-6.2	-2.9	?	-16.5%	-9.2
CN(C)CCCNc1nc2cc(-c3ccc(F)cc3)sc2c(=O)n1C	-22.3%	-15.0	-16.0	18.4µM*	18.4µM*	-5.9
COc1ccc(-c2cnc(NCc3cc4c(cc3[N+](=O)[O-])OCO4)n2C)cc1	2.6%	-51.5*	-11.6	13µM*	25.9µM*	54.0
CC(C)(C)C(=O)NC(c1ccccc1)c1c(O)ccc2ccccc12 (centres undefined)	3.8%	10.9	-0.7	?	?	-3.4
COC(=O)[C@@]12CCCCN1[C@H](c1ccc(-c3ccccc3)cc1)[C@@H]1C(=O)N(C)C(=O)[C@@H]12	-4.3%	0.0	-26.7	?	20.6µM*	0.0
C[C@@H]1CCCCO[C@@H](CN(C)C(=O)Cc2ccccc2)[C@@H](C)CN([C@H](C)CO)C(=O)c2cc(N(C)C)ccc2O1	-3.7%	-4.1	-1.2	-22.9%	-12.4%	21.5
Cn1c(-c2cccc([N+](=O)[O-])c2)cnc1NCc1cccc([N+](=O)[O-])c1	0.6%	-27.8	-2.4	?	?	-0.2
COc1ccccc1NC(=O)CN1C(=O)C(c2ccc(F)cc2)=NC1(C)C	-2.0%	·	1.4	-26.8%	-23.7%	·
Cc1ccccc1Cn1c(=O)n(Cc2ccco2)c(=O)c2oc3ccccc3c21	-1.7%	·	-10.2	-1.9%	2.2%	·

Screening results as filed in PubChem BioAssay.
